Results reported in the supplement of paper PMC4466140.

Legend:
Test in all cases: SPOT peptide array binding signal intensity (averaged, normalized) (arbitrary units (background-subtracted, floor 0; scale differs between SH3 domains)); higher = stronger binding of the SH3 domain to the peptide
CaNbp2 = target: CaNbp2
Method: (§1)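 GST-tagged SH3 domains from S. cerevisiae (Sc), A. gossypii (Ag), C. albicans (Ca) and S. pombe (Sp) were incubated at 10 ug/ml overnight at 4 C on cellulose SPOT membranes carrying 292 synthetic 15-mer peptides mined from the S. cerevisiae proteome (cysteines replaced by serines). Binding was detected with anti-GST antibody, HRP secondary and chemiluminescence, quantified with Genespotter, and reported as normalized spot intensities averaged over biological replicates.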

CaRvs167 = target: CaRvs167
Method: as §1

CaRvs167-3 = target: CaRvs167-3
Method: as §1

CaSho1 = target: CaSho1
Method: as §1

CaSla1-D1-D2 = target: CaSla1-D1-D2
Method: as §1

CaSla1-D3 = target: CaSla1-D3
Method: as §1

ScAbp1 = target: ScAbp1
Method: as §1

ScBbc1 = target: ScBbc1
Method: as §1

ScBem1-D1 = target: ScBem1-D1
Method: as §1

ScBzz1-D1 = target: ScBzz1-D1
Method: as §1

ScBzz1-D2 = target: ScBzz1-D2
Method: as §1

ScCyk3 = target: ScCyk3
Method: as §1

ScFus1 = target: ScFus1
Method: as §1

ScHof1 = target: ScHof1
Method: as §1

ScHse1 = target: ScHse1
Method: as §1

ScLsb1 = target: ScLsb1
Method: as §1

ScLsb2 = target: ScLsb2
Method: as §1

ScLsb3 = target: ScLsb3
Method: as §1

ScLsb4 = target: ScLsb4
Method: as §1

ScMyo3 = target: ScMyo3
Method: as §1

ScMyo5 = target: ScMyo5
Method: as §1

ScNbp2 = target: ScNbp2
Method: as §1

ScPex13 = target: ScPex13
Method: as §1

ScRvs167 = target: ScRvs167
Method: as §1

ScSho1 = target: ScSho1
Method: as §1

ScSla1-D1-D2 = target: ScSla1-D1-D2
Method: as §1

ScSla1-D3 = target: ScSla1-D3
Method: as §1

SpAbp1-D1 = target: SpAbp1-D1
Method: as §1

SpBbc1 = target: SpBbc1
Method: as §1

SpBzz1-D1 = target: SpBzz1-D1
Method: as §1

SpBzz1-D2 = target: SpBzz1-D2
Method: as §1

SpCyk3 = target: SpCyk3
Method: as §1

SpHof1 = target: SpHof1
Method: as §1

SpHof1-2 = target: SpHof1-2
Method: as §1

SpHof1-3 = target: SpHof1-3
Method: as §1

SpHse1 = target: SpHse1
Method: as §1

SpLsb1 = target: SpLsb1
Method: as §1

SpLsb4 = target: SpLsb4
Method: as §1

SpMyo1 = target: SpMyo1
Method: as §1

SpNbp2 = target: SpNbp2
Method: as §1

SpPex13 = target: SpPex13
Method: as §1

SpRvs167 = target: SpRvs167
Method: as §1

SpSla1-D1-D2 = target: SpSla1-D1-D2
Method: as §1

SpSla1-D3 = target: SpSla1-D3
Method: as §1

AgAbp1 = target: AgAbp1
Method: as §1

AgBbc1 = target: AgBbc1
Method: as §1

AgBem1-D1 = target: AgBem1-D1
Method: as §1

AgBzz1-D1 = target: AgBzz1-D1
Method: as §1

AgBzz1-D2 = target: AgBzz1-D2
Method: as §1

AgCyk3 = target: AgCyk3
Method: as §1

AgFus1 = target: AgFus1
Method: as §1

AgHof1 = target: AgHof1
Method: as §1

AgHse1 = target: AgHse1
Method: as §1

AgLsb1 = target: AgLsb1
Method: as §1

AgLsb4 = target: AgLsb4
Method: as §1

AgMyo5 = target: AgMyo5
Method: as §1

AgNbp2 = target: AgNbp2
Method: as §1

AgRvs167 = target: AgRvs167
Method: as §1

AgSho1 = target: AgSho1
Method: as §1

AgSla1-D1-D2 = target: AgSla1-D1-D2
Method: as §1

AgSla1-D3 = target: AgSla1-D3
Method: as §1

CaAbp1-D1 = target: CaAbp1-D1
Method: as §1

CaAbp1-D2 = target: CaAbp1-D2
Method: as §1

CaBbc1 = target: CaBbc1
Method: as §1

CaBem1-D1 = target: CaBem1-D1
Method: as §1

CaBzz1-D1 = target: CaBzz1-D1
Method: as §1

CaBzz1-D2 = target: CaBzz1-D2
Method: as §1

CaCyk3 = target: CaCyk3
Method: as §1

CaFus1 = target: CaFus1
Method: as §1

CaHof1 = target: CaHof1
Method: as §1

CaHse1 = target: CaHse1
Method: as §1

CaLsb1 = target: CaLsb1
Method: as §1

CaLsb4 = target: CaLsb4
Method: as §1

CaMyo5 = target: CaMyo5
Method: as §1

## RRRRRPHRIERPLSN
CaNbp2
  SPOT peptide array binding signal intensity: 394
CaRvs167
  SPOT peptide array binding signal intensity: 12
CaRvs167-3
  SPOT peptide array binding signal intensity: 104
CaSho1
  SPOT peptide array binding signal intensity: 674
CaSla1-D1-D2
  SPOT peptide array binding signal intensity: 27
CaSla1-D3
  SPOT peptide array binding signal intensity: 3.5
ScAbp1
  SPOT peptide array binding signal intensity: 16
ScBbc1
  SPOT peptide array binding signal intensity: 124
ScBem1-D1
  SPOT peptide array binding signal intensity: 98
ScBzz1-D1
  SPOT peptide array binding signal intensity: 7.5
ScBzz1-D2
  SPOT peptide array binding signal intensity: 15
ScCyk3
  SPOT peptide array binding signal intensity: 272
ScFus1
  SPOT peptide array binding signal intensity: 396
ScHof1
  SPOT peptide array binding signal intensity: ≤ 0
ScHse1
  SPOT peptide array binding signal intensity: 1290
ScLsb1
  SPOT peptide array binding signal intensity: 11.2
ScLsb2
  SPOT peptide array binding signal intensity: 6
ScLsb3
  SPOT peptide array binding signal intensity: 690
ScLsb4
  SPOT peptide array binding signal intensity: 7.5
ScMyo3
  SPOT peptide array binding signal intensity: 6.5
ScMyo5
  SPOT peptide array binding signal intensity: 3.25
ScNbp2
  SPOT peptide array binding signal intensity: 437
ScPex13
  SPOT peptide array binding signal intensity: 0.5
ScRvs167
  SPOT peptide array binding signal intensity: 29
ScSho1
  SPOT peptide array binding signal intensity: 430
ScSla1-D1-D2
  SPOT peptide array binding signal intensity: 303
ScSla1-D3
  SPOT peptide array binding signal intensity: 11
SpAbp1-D1
  SPOT peptide array binding signal intensity: 143
SpBbc1
  SPOT peptide array binding signal intensity: 7.25
SpBzz1-D1
  SPOT peptide array binding signal intensity: 91
SpBzz1-D2
  SPOT peptide array binding signal intensity: 1.25
SpCyk3
  SPOT peptide array binding signal intensity: 7
SpHof1
  SPOT peptide array binding signal intensity: 217
SpHof1-2
  SPOT peptide array binding signal intensity: 13
SpHof1-3
  SPOT peptide array binding signal intensity: 456
SpHse1
  SPOT peptide array binding signal intensity: 421
SpLsb1
  SPOT peptide array binding signal intensity: ≤ 0
SpLsb4
  SPOT peptide array binding signal intensity: 336
SpMyo1
  SPOT peptide array binding signal intensity: 3
SpNbp2
  SPOT peptide array binding signal intensity: 418
SpPex13
  SPOT peptide array binding signal intensity: 10
SpRvs167
  SPOT peptide array binding signal intensity: 3.83
SpSla1-D1-D2
  SPOT peptide array binding signal intensity: 5
SpSla1-D3
  SPOT peptide array binding signal intensity: 5

## GQYRRTIVIPRRFFT
AgAbp1
  SPOT peptide array binding signal intensity: 24.5
AgBbc1
  SPOT peptide array binding signal intensity: 25.5
AgBem1-D1
  SPOT peptide array binding signal intensity: 52
AgBzz1-D1
  SPOT peptide array binding signal intensity: 42.5
AgBzz1-D2
  SPOT peptide array binding signal intensity: 21
AgCyk3
  SPOT peptide array binding signal intensity: 42.5
AgFus1
  SPOT peptide array binding signal intensity: 619
AgHof1
  SPOT peptide array binding signal intensity: 68
AgHse1
  SPOT peptide array binding signal intensity: 478
AgLsb1
  SPOT peptide array binding signal intensity: 10
AgLsb4
  SPOT peptide array binding signal intensity: 211
AgMyo5
  SPOT peptide array binding signal intensity: 2.25
AgNbp2
  SPOT peptide array binding signal intensity: 56.5
AgRvs167
  SPOT peptide array binding signal intensity: 14.8
AgSho1
  SPOT peptide array binding signal intensity: 255
AgSla1-D1-D2
  SPOT peptide array binding signal intensity: 763
AgSla1-D3
  SPOT peptide array binding signal intensity: 11
CaAbp1-D1
  SPOT peptide array binding signal intensity: 168
CaAbp1-D2
  SPOT peptide array binding signal intensity: 172
CaBbc1
  SPOT peptide array binding signal intensity: 128
CaBem1-D1
  SPOT peptide array binding signal intensity: 24.5
CaBzz1-D1
  SPOT peptide array binding signal intensity: 60
CaBzz1-D2
  SPOT peptide array binding signal intensity: 45
CaCyk3
  SPOT peptide array binding signal intensity: 81
CaFus1
  SPOT peptide array binding signal intensity: 2340
CaHof1
  SPOT peptide array binding signal intensity: 5
CaHse1
  SPOT peptide array binding signal intensity: 45.8
CaLsb1
  SPOT peptide array binding signal intensity: 7
CaLsb4
  SPOT peptide array binding signal intensity: 94.5
CaMyo5
  SPOT peptide array binding signal intensity: 46.5
CaNbp2
  SPOT peptide array binding signal intensity: 564
CaRvs167
  SPOT peptide array binding signal intensity: 191
CaRvs167-3
  SPOT peptide array binding signal intensity: 1390
CaSho1
  SPOT peptide array binding signal intensity: 1460
CaSla1-D1-D2
  SPOT peptide array binding signal intensity: 60
CaSla1-D3
  SPOT peptide array binding signal intensity: 89.8
ScAbp1
  SPOT peptide array binding signal intensity: 71
ScBbc1
  SPOT peptide array binding signal intensity: 2.5
ScBem1-D1
  SPOT peptide array binding signal intensity: 9
ScBzz1-D1
  SPOT peptide array binding signal intensity: 17.5
ScBzz1-D2
  SPOT peptide array binding signal intensity: 78
ScCyk3
  SPOT peptide array binding signal intensity: 108
ScFus1
  SPOT peptide array binding signal intensity: 898
ScHof1
  SPOT peptide array binding signal intensity: 4.75
ScHse1
  SPOT peptide array binding signal intensity: 995
ScLsb1
  SPOT peptide array binding signal intensity: 10.2
ScLsb2
  SPOT peptide array binding signal intensity: 29
ScLsb3
  SPOT peptide array binding signal intensity: 210
ScLsb4
  SPOT peptide array binding signal intensity: 33
ScMyo3
  SPOT peptide array binding signal intensity: 12.5
ScMyo5
  SPOT peptide array binding signal intensity: 10
ScNbp2
  SPOT peptide array binding signal intensity: 346
ScPex13
  SPOT peptide array binding signal intensity: 15.2
ScRvs167
  SPOT peptide array binding signal intensity: 69.3
ScSho1
  SPOT peptide array binding signal intensity: 1020
ScSla1-D1-D2
  SPOT peptide array binding signal intensity: 205
ScSla1-D3
  SPOT peptide array binding signal intensity: 54.5
SpAbp1-D1
  SPOT peptide array binding signal intensity: 242
SpBbc1
  SPOT peptide array binding signal intensity: 12.5
SpBzz1-D1
  SPOT peptide array binding signal intensity: 107
SpBzz1-D2
  SPOT peptide array binding signal intensity: 4.5
SpCyk3
  SPOT peptide array binding signal intensity: 21
SpHof1
  SPOT peptide array binding signal intensity: 186
SpHof1-2
  SPOT peptide array binding signal intensity: 50
SpHof1-3
  SPOT peptide array binding signal intensity: 321
SpHse1
  SPOT peptide array binding signal intensity: 573
SpLsb1
  SPOT peptide array binding signal intensity: 5
SpLsb4
  SPOT peptide array binding signal intensity: 131
SpMyo1
  SPOT peptide array binding signal intensity: 4.75
SpNbp2
  SPOT peptide array binding signal intensity: 287
SpPex13
  SPOT peptide array binding signal intensity: 79.5
SpRvs167
  SPOT peptide array binding signal intensity: 43
SpSla1-D1-D2
  SPOT peptide array binding signal intensity: 6
SpSla1-D3
  SPOT peptide array binding signal intensity: 47
